Measurements reported in PubChem BioAssay AID1347135 (National Center for Advancing Translational Sciences (NCATS), 2019).
Some of the results follow. Inconclusive results are not listed. Active and inactive are the calls of the source. Calls follow the shape of the dose curve; as a rule, active = well fitted inhibition curve with a large enough effect; inconclusive = small, poorly fitted or top-dose-only effect; inactive = flat fitted curve, though single readings scatter.

Assay: qHTS of pediatric cancer cell lines to identify multiple opportunities for drug repurposing: Orthogonal 3D viability screen for SK-N-SH cells
Conditions: SK-N-SH 3D spheroid viability, PI/Hoechst imaging, 72 h
Source text: Drug repurposing or repositioning has been offered as a strategy for drug development in oncology programs. This approach has special potential for childhood cancers and other rare or orphan diseases, where the expected return on new drug development has been a disincentive to pharmaceuticals. […] In this project we exploit the poly-pharmacology of drugs to discover new indications via phenotypic screening of a panel of 19 well-characterized cell lines derived from solid tumors seen in children and adolescents. The goal is to identify approved drugs with previously unrecognized anticancer properties that has the potential to reveal new mechanisms and biological processes involved in carcinogenesis or drug resistance. We employed a titration-based paradigm (quantitative high-throughput screening or qHTS), where all compounds were tested at multiple concentrations for their effect on cell viability. Concentration-response curves (CRCs) were derived directly from the primary screen, and both potency and efficacy values were used to identify compounds with robust bioactivity profiles. […] These two assays will be used to validate active compounds and assess the correlation of compound's potency in 2D vs 3D cultures on selected cell lines. Assay Submitter: Nathalia J. Martinez, National Center for Advancing Translational Sciences, National Institutes of Health, Rockville, MD, USA; email: natalia.martinez@nih.gov Shen, M et al. Quantitative high-throughput phenotypic screening of pediatric cancer cell lines identifies multiple opportunities for drug repurposing. Oncotarget 2017 Dec 19;9(4):4758-4772. PMID 29435139.
The cells were obtained from University of North Carolina (UNC), Pediatric Preclinical Testing Program (PPT), and Coriell Institute (CI). qHTS viability in 3D culture: Cells were assayed in phenol red-free growth media at a density of 1,000 cells/well, with the exception of Daoy, and SH-N-SH which were assayed at 1,500 cells/ well. Thirty muL of cells were dispensed into 384-well, ULA, round bottom plates (Corning) using a Multidrop dispenser. Plates were spun down at 1,000 rpm for 1 min and incubated at 37 degrees C, 5% CO2, under a humidified atmosphere for either 24 (Daoy) or 48 hours (all other cell lines) to allow spheroid formation. Ninety-two nanoliter of compounds and controls (neutral control DMSO or positive control bortezomib at final concentrations of 0.5 µM) were subsequently transferred via GNF Pintool. Plates were sealed using a breathable seal (Diversified Biotech, Dedham, MA) and incubated for 72 hours at 37 degrees C. Spheroid viability was first determined by high-content imaging using Hoechst 33342 and Propidium Iodide (PI, ThermoFisher Scientific), followed by addition of CellTiter-Glo 3D (Promega). Specifically, 3 µL/well of PBS containing a 1:500 dilution of both dyes was dispensed using Multidrop. Dyes were incubated for 1 hour before imaging using the Celigo Image Cytometer. Then, 20 µl of CellTiter-Glo 3D were added per well. Plates were incubated for 30 min at RT on a VWR microplate shaker (300 rpm) and analyzed for luminescence intensity using a ViewLux High-throughput CCD imager equipped with clear filters. Image analysis was done using the Celigo Tumorsphere 1+2+3 application software as previously described. […] The data were exported to Excel, and the average fluorescent intensities were used to calculate the ratio of PI over Hoechst, which was used to quantify viability. […]
In the case of CC[C@H]1CN2CCc3cc(OC)c(OC)cc3[C@@H]2C[C@@H]1C[C@H]1NCCc2cc(OC)c(OC)cc21, the Potency is reported as 72.2 nM (active).
For COC(=O)Nc1nc2ccc(Sc3ccccc3)cc2[nH]1, the Potency was 1620 nM (active).
In the case of CC1(C)O[C@@H]2C[C@@H]3[C@H]4C[C@@H](F)C5=CC(=O)C=C[C@]5(C)[C@@]4(F)[C@@H](O)C[C@]3(C)[C@]2(C(=O)CO)O1, the Potency is reported as 456 nM (active).
In the case of CC[C@]1(O)C[C@@H]2CN(CCc3c([nH]c4ccccc34)[C@@](C(=O)OC)(c3cc4c(cc3OC)N(C)[C@H]3[C@@](O)(C(=O)OC)[C@H](OC(C)=O)[C@]5(CC)C=CCN6CC[C@]43[C@@H]65)C2)C1, the Potency is reported as 90.9 nM (active).
In the case of CC(NCc1ccc2c(c1)nc(NC(=O)c1ccc(-c3cn[nH]c3)s1)n2CC(C)(C)O)C(C)(C)C (stereo not given), the Potency is reported as 204 nM (active).
